Screening data as filed in PubChem.
In the library only some 6.9% were active in any assay of this set; here they are far more common.
MCF10A rerep – inducers of DNA re-replication in MCF 10A breast cells; Potency, µM (doses to about 46.1 µM), for the others: at the top dose activity, positive = re-replication, hits mostly activators; AID 624296; MCF 10A DNA re-replication, Hoechst nuclear intensity, 48 h; 350,000 tested, 2.9% active; also: potency is read from the fitted curve at half-maximal effect; % of control where 0% means no effect; nearly all actives have a fitted effect of over 50% in size
Vif-A3G inh – Vif-A3G binding inhibition. Q9HC16. HeLa A3G-eYFP + Vif (tagged APOBEC3G with the HIV-1 protein that degrades it), YFP fluorescence, overnight. Potency, µM (highest dose often 46.1 µM), for the others: at the highest dose activity, negative = active, hits mostly inhibitors. 410,000 tested, 0.076% active; also: potency is read from the fitted curve at half-maximal effect; % is scaled to controls: 0 for no effect and ±100 for the full control effect; nearly all actives have a fitted effect of over 60% in size
Target sequence (Q9HC16 whole entry, looked up): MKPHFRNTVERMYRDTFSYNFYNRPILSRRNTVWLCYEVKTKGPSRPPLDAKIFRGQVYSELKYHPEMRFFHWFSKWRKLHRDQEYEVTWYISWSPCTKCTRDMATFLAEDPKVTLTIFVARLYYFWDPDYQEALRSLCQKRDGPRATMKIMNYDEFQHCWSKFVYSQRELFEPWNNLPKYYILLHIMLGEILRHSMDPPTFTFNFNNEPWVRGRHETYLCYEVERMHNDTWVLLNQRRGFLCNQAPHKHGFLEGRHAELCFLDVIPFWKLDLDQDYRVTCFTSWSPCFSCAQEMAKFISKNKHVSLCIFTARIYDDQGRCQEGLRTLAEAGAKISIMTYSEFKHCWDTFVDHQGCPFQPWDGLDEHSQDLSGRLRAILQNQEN
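HeLa cells stably expressing Vif and C-terminally eYFP-tagged A3G, seeded overnight at 37 deg C, then exposed to compound by pintool overnight at 37 deg C. Rise in yellow fluorescence (Ex 488/Em 500-530, Acumen) marks blocked Vif-driven A3G degradation.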
SW480 rereplic – DNA re-replication induction in SW480 cells; SW480 DNA re-replication, Hoechst DNA content imaging, 48 h; Potency, µM (top dose mostly 46.1 µM), inactives show at the highest dose re-replication activation, usual class: activators; 340,000 tested, 1.8% active; also: potency is read from the fitted curve at half-maximal effect; % of control where 0% means no effect; nearly all actives have a fitted effect of over 55% in size
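Compounds, transferred as 23 nL by pin tool, were incubated with cells for 48 hr; DNA content per nucleus was then quantified by Hoechst staining and fluorescence plate imaging.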
Vif-A3F inh – inhibitors of Vif-A3F interaction; HeLa A3F-eYFP + Vif (tagged APOBEC3F with the HIV-1 protein that degrades it), YFP fluorescence increase; Potency, µM (doses to about 46.1 µM), without a hit: at the top dose activity, negative = active; 390,000 tested, 0.2% active; AID 602313; also: potency is read from the fitted curve at half-maximal effect; % of control where 0% means no effect; nearly all actives have a fitted effect of over 65% in size
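HeLa cells stably expressing A3F-eYFP plus Vif, plated and incubated overnight at 37 deg C, then exposed to compounds overnight at 37 deg C. Blocked degradation read as raised yellow fluorescence (Ex 488/Em 500-530).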
Giardia kill – Giardia lamblia killing; Giardia lamblia trophozoite viability; activity change, % at 7.66 µM, hits read low; 340,000 tested, 0.15% active; AID 540267; in the data active = activity change below about -80%; inconclusive = between about -30% and that limit;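 also: parasites exposed to compound for two days anaerobically before the ATP read; % is scaled to controls: 0 for no effect and ±100 for the full control effect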
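Viability, read as ATP luminescence: trophozoites at 100 cells/well, compound added, 48 hrs anaerobic at 37 deg C, then 15-30 min room-temperature development before reading.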
IL-1B inflam inh – inflammasome signaling inhibition, IL-1 beta readout | THP-1 LPS/ATP IL-1B secretion, AlphaLISA, 16 h; hits give low values | activity change, % at 57.5 µM | 360,000 tested, 4.7% active | AID 743279; in the data active = activity change below about -50%; inconclusive = mostly about -30% to -49%; also: % is scaled to controls: 0 for no effect and ±100 for the full control effect
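Secreted IL-1B measured by AlphaLISA bead assay after 16 h compound exposure of THP-1 cells; compounds (final up to 57.5 uM) added 1 h before LPS (250 ng/mL) and ATP (1.25 mM) stimulation; lower signal means less secretion.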
Numbers without * were called inactive. Unless noted, calls follow the shape of the dose curve; as a rule, active = well fitted curve in the direction sought with a large enough effect; inconclusive = small, poorly fitted or top-dose-only effect, or another doubt; inactive = no such curve, though single readings can be large; an effect the other way counts as inactive or inconclusive.

Cc1ccccc1NC(=S)N1CCCN(Cc2ccc(F)cc2)C1 was read as MCF10A rerep 11.9%, Vif-A3G inh -1.4%, SW480 rereplic -13.7%, Vif-A3F inh 8.6%, Giardia kill -16.2 and IL-1B inflam inh inconclusive.
`CCCc1nc2ccccc2n2c(-c3ccc(C)cc3)c3c(=O)n(C)c(=O)n(C)c3c12` gave Vif-A3G inh 0.4% and Vif-A3F inh 1.7%.
Screening O=c1[nH]c(=O)n(C2OC(CO)C(O)C2O)cc1F (centres undefined) returned MCF10A rerep inconclusive, Vif-A3G inh inconclusive, SW480 rereplic 1.03µM*, Vif-A3F inh -19.9%, Giardia kill 3.1 and IL-1B inflam inh -13.4.
Screening Cc1ccc(-c2cc(C(F)(F)F)n3nc(C(=O)N4CCN5CCCC5C4)cc3n2)cc1 (centres undefined) returned MCF10A rerep inconclusive, Vif-A3G inh 0.4%, SW480 rereplic inconclusive, Vif-A3F inh -12.9%, Giardia kill 3.7 and IL-1B inflam inh -62.3*.
For O=C(N/N=C/c1ccco1)c1cc(-c2ccccc2)nc2ccccc12 the results were MCF10A rerep inconclusive, Vif-A3G inh inconclusive, SW480 rereplic -10.4%, Vif-A3F inh 1.2%, Giardia kill 7.2 and IL-1B inflam inh 29.6.
`CCc1ccc(C(=O)Nc2cccc(-c3nc4cc(C(C)C)ccc4o3)c2)cc1` gave Vif-A3G inh -2.4% and Vif-A3F inh -3.3%.
Screening CC(=O)Nc1ccc(NC2=C(Cl)C(=O)c3ccccc3C2=O)cc1 returned MCF10A rerep inconclusive, Vif-A3G inh 1.3%, SW480 rereplic 5.17µM*, Vif-A3F inh 5.7%, Giardia kill 2.9 and IL-1B inflam inh -97.6*.
`COc1ccc(C2(CNC(=O)C(=O)Nc3ccc(C)c(Cl)c3)CCCC2)cc1OC` gave Vif-A3G inh -3.3% and Vif-A3F inh -20.9%.
`COc1ccc2cc(-c3[nH]ncc3CN3CCCN(c4ccccc4)CC3)ccc2c1` gave MCF10A rerep inconclusive, Vif-A3G inh -2.7%, SW480 rereplic inconclusive, Vif-A3F inh 0.3%, Giardia kill 3.2 and IL-1B inflam inh inconclusive.
COc1ccc(-c2cnc3c(NC(C)=O)cc(-c4cccc(C(=O)NCCO)c4)cn23)cc1OC was read as Vif-A3G inh -3.8% and IL-1B inflam inh -54.6*.
`Fc1ccccc1-c1nc(NCc2ccccc2)c2ccccc2n1` gave MCF10A rerep inconclusive, Vif-A3G inh -11.9%, SW480 rereplic -0.1%, Vif-A3F inh -16.9% and Giardia kill -4.4.
For C=CCn1c(=N)n(CC(=O)c2ccc(Br)cc2)c2ccccc21 the results were MCF10A rerep inconclusive, Vif-A3G inh -1.8%, SW480 rereplic -60.9%, Vif-A3F inh -24.3%, Giardia kill 44.1 and IL-1B inflam inh -83.5*.
`N=c1c2c(ncn1CCCO)Oc1ccc3ccccc3c1C2c1ccccc1` (centres undefined) gave MCF10A rerep 24.0%, Vif-A3G inh -11.8%, SW480 rereplic -45.5%, Vif-A3F inh 3.6%, Giardia kill 1.3 and IL-1B inflam inh -56.0*.
CN(C)/N=C/C=C1\CCC/C(=C\c2ccc(F)c(F)c2)C1=O was read as MCF10A rerep 14.1µM*, Vif-A3G inh inconclusive, SW480 rereplic inconclusive, Vif-A3F inh inconclusive, Giardia kill -9.8 and IL-1B inflam inh -105.9*.
Screening Cc1c(Cl)cccc1NC(=S)N1CCCN(Cc2ccccc2F)C1 returned MCF10A rerep 25.3%, Vif-A3G inh -6.8%, SW480 rereplic inconclusive, Vif-A3F inh -4.2%, Giardia kill 10.0 and IL-1B inflam inh -17.5.
For COc1ccc(Br)cc1/C=C/C(=O)Nc1ccc2ccccc2c1 the results were MCF10A rerep inconclusive, Vif-A3G inh 0.3%, SW480 rereplic -1.9%, Vif-A3F inh 5.9%, Giardia kill 9.5 and IL-1B inflam inh -19.8.
`CN(C)/N=C/c1cc([N+](=O)[O-])ccc1O` gave MCF10A rerep 8.5%, Vif-A3G inh -1.7%, SW480 rereplic inconclusive, Vif-A3F inh 9.8%, Giardia kill -1.3 and IL-1B inflam inh 23.3.
